This is a sample that favours compounds with a hit; in the whole collection about 0.93% have one here.
CIT2 TOR yeast = alters CIT2-GFP fluorescence in TOR pathway yeast screen. GFP response vs DMSO, % at 10 µM. 0.065% of 320,000 active. S. cerevisiae CIT2-GFP strain, flow cytometry, 3 h; 100 means same as DMSO wells;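 active means GFP response relative to DMSO above a set limit, near the screen mean plus 3 SD, cut at about 150% in these data; inconclusive means Fewer than 70 cells measured for a yeast strain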;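 further: ratio of well median GFP fluorescence to mean of DMSO wells on the plate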
AGP1-GFP MLPCN = yeast TOR pathway AGP1-GFP modulation | GFP response vs DMSO, % at 10 µM | 0.02% of 320,000 active | S. cerevisiae AGP1-GFP multiplex flow cytometry, 3 h; GFP as percent of DMSO wells | AID 2066;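 active means GFP response relative to DMSO above a set limit, near screen average plus 3 SD, cut at about 150% in these data; inconclusive means fewer than 70 cells counted for the yeast strain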;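 further: median GFP channel fluorescence of the gated AGP1 strain per well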
MEP2 TOR yeast = alters MEP2-GFP fluorescence in TOR pathway yeast screen; S. cerevisiae MEP2-GFP strain, flow cytometry GFP, 3 h; 100% = DMSO control level; GFP response vs DMSO, % at 10 µM; 0.51% of 330,000 active;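 active means GFP response versus DMSO above a set limit, roughly screen mean plus 3 SD, cut at about 180% in these data; inconclusive means fewer than 70 cells counted for a yeast strain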;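 further: median GFP fluorescence of the barcode-gated MEP2-GFP cells per well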
RPL19A TOR yeast = modulators of TOR pathway RPL19A-GFP in S. cerevisiae; S. cerevisiae RPL19A-GFP strain, flow cytometry, 3 h; hits give low values; percent response vs DMSO, % at 10 µM; 0.3% of 330,000 active;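 active means percent response vs DMSO below 50%; inconclusive means fewer than 70 events counted for the yeast strain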;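 further: median channel GFP fluorescence of the barcoded RPL19A-GFP strain; lower means less RPL19A-GFP as with rapamycin TOR inhibition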
LAP4-GFP MLPCN = modulators of TOR pathway LAP4-GFP in S. cerevisiae; S. cerevisiae LAP4-GFP multiplex, flow cytometry GFP, 3 h; median GFP as percent of DMSO wells; 0.34% of 320,000 active; GFP response vs DMSO, % at 10 µM; AID 2023;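 active means GFP response vs DMSO above a set limit, about the screen mean plus 3 SD, cut at about 150% in these data; inconclusive means under 70 cell events counted for the yeast strain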
A number is an active result; 0 = inactive; ? = inconclusive; - = not tested or not shown; + = active, no number; [ ] = dose if it differs, or a comment.

SMILES | CIT2 TOR yeast | AGP1-GFP MLPCN | MEP2 TOR yeast | RPL19A TOR yeast | LAP4-GFP MLPCN
O=C(C[n+]1cc(Br)cc2ccccc21)c1ccc(Cl)cc1 | ? | ? | 453.9[may fluoresce violet] | 23.6[may fluoresce violet] | 0
CN1C(=O)C(c2nnc(Nc3cccc4ccccc34)s2)C2CC1(C)Oc1ccccc12 (configuration not stated) | 0 | 0 | 0 | 0 | 0
N=c1c(C(=O)NCC2CCCO2)cc2c(=O)n3ccccc3nc2n1C1CCCCC1 (configuration not stated) | 0 | 0 | 0 | 45 | 0
Cc1ccc(P(=O)(CC(=O)O)c2ccc(C)cc2)cc1 | ? | ? | 355[may fluoresce violet] | 15[may fluoresce violet] | 0
N#Cc1c(-c2ccncc2)c2c([nH]c1=O)-c1ccccc1OC2 | ? | ? | 224.4[may fluoresce violet] | 27.2[may fluoresce violet] | 0
O=C1CCC([N+](=O)[O-])C(c2ccc(Cl)c([N+](=O)[O-])c2)N1 (configuration not stated) | 0 | 0 | 0 | 0 | 0
Cc1cccn2c(=O)c3cc(C(=O)NCC4CCCO4)c(=N)n(CCN4CCOCC4)c3nc12 (configuration not stated) | ? | ? | 605[may fluoresce violet] | 49[may fluoresce violet] | 0
Cc1cccc(NC(=O)/C(C#N)=C/c2ccc(Cl)cc2)n1 | 0 | 0 | 0 | 0 | 0
O=C(C[n+]1cc(Br)cc2ccccc21)c1ccc(Br)cc1 | 0 | 0 | 0 | 0 | 0
Cc1ccc(/C=C/C(=O)c2ccccc2)cc1 | 0 | 0 | 0 | 0 | 0
O=C(O)c1ccc(SCc2cnc(Cl)s2)cc1 | 0 | 0 | 0 | 0 | 178.8
CCCCCCOC(=O)C(C#N)c1nc2ccccc2nc1N1CCOCC1 (configuration not stated) | - | 0 | 0 | 0 | 0
CCCCN(CC)CCNC(=O)c1cc2c(-c3ccccc3F)nn(C)c2s1 | ? | 0 | 674.3[may fluoresce violet] | 36.7[may fluoresce violet] | 0
COC(=O)c1ccc(SCc2cnc(Cl)s2)cc1 | 0 | 0 | 0 | 0 | 0
O=[n+]1c2c(n([O-])c3cc(F)c(N4CCCC4)cc31)CCCC2 | ? | ? | 229[may fluoresce violet] | 34[may fluoresce violet] | 0
COc1ccc(NC(=O)Nc2ccc(O)c3ccccc23)cc1 | ? | 0 | 419.8[may fluoresce violet] | 0 | 0
CCCCc1nnc(NC(=O)c2nc3nccc(C)n3n2)s1 | 0 | 0 | 214.5 | 0 | 0
Cc1cccc(C)c1Nc1nnc(SCC(=O)c2ccc3c(c2)NC(=O)CO3)s1 | 0 | 0 | 0 | ? | 0
Cc1onc(-c2c(Cl)cccc2Cl)c1NC(=O)NNc1c(Cl)cncc1Cl | 0 | 0 | 205.4 | 0 | 0
C/C(=N\NC(=O)c1cccc(S(=O)(=O)N2CCOCC2)c1)c1ccc(C#N)cc1 | 0 | 0 | 0 | 0 | 0
Cc1ccc(Cn2ncc(Cl)c(Cl)c2=O)cc1 | 0 | 0 | 0 | 0 | 0
Cc1ccc2cn[nH]c2c1N | 0 | 0 | 0 | 0 | 0
Cc1ccc(CNc2nc(N)c([N+](=O)[O-])c(Nc3cccc(F)c3)n2)cc1 | 0 | 0 | 0 | 0 | 0
Nc1ccc(O)c2ccccc12 | ? | 0 | 183[may fluoresce violet] | 0 | 0
Cc1cccc(NC(=O)/C(C#N)=C/c2ccccc2Cl)n1 | 0 | 0 | 0 | 0 | 164.1
SMILES | CIT2 TOR yeast | AGP1-GFP MLPCN | MEP2 TOR yeast | RPL19A TOR yeast | LAP4-GFP MLPCN
O=C(NCC1CCCO1)c1ccc(Br)c(S(=O)(=O)N2CCOCC2)c1 (configuration not stated) | +[may fluoresce green] | 786.0[may fluoresce green] | +[may fluoresce green] | 0 | +[may fluoresce green]
O=C(/C=C/c1ccc(O)cc1)c1ccc(O)cc1O | 0 | 0 | 0 | 0 | 0
CC12CCCCC1N(O)C(=O)C(=O)N2O (configuration not stated) | 0 | 0 | 0 | 0 | 0
Cc1ccc(NC(=O)CCn2c(=O)c3cccn3c3ccccc32)cc1C | 0 | 0 | 0 | 0 | 0
CCOC(=O)c1sc(Nc2nc3c(OC)cccc3s2)nc1C | 0 | 0 | 247 | 0 | 0
Cc1noc(C)c1CSCC(=O)Nc1nc2ccc(F)cc2s1 | 0 | 0 | 0 | 0 | 0
CC(=O)C1=C(O)C(=O)N(c2ccccn2)C1c1ccc(C)cc1 (configuration not stated) | 0 | 0 | 0 | 0 | 0
COc1ccc(-c2ccc(SCC(=O)N3c4ccccc4CC3C)nn2)cc1OC (configuration not stated) | 0 | 0 | 183.1 | 0 | 163.4
Cc1ccc(/C=C/C(=O)NC2CCCCCCC2)o1 | 0 | 0 | 0 | 0 | 169.5
O=Cc1ccc(N2N=C(c3ccccc3)CC2c2ccccc2)cc1 (configuration not stated) | ? | ? | 208.4[may fluoresce violet] | 0 | 0
N#Cc1ncc(Cc2ccccc2)nc1C#N | 0 | 0 | 0 | 0 | 0
O=C1C(CSCc2ccccc2)NC(=S)N1c1ccccc1 (configuration not stated) | 0 | 0 | 0 | 0 | 152
O=C1C=C(c2ccc3[nH]ccc3c2)C[C@@H](c2ccc(Cl)cc2)C1 | 0 | 0 | 0 | 0 | 0
NC(=O)c1ccccc1OCC(=O)c1ccc(Cl)cc1 | 0 | 0 | 195 | 0 | 0

Screening data as filed in PubChem.
